Assay outcomes from PubChem.
This is a sample that favours compounds with a hit; in the whole collection about 14% have one here.
HCV inh: qHTS Assay for Inhibitors of Hepatitis C Virus (HCV) | Huh7.5.1 HCVcc-Cre infection, luciferase reporter, 44 h | AID 651820, 2012 | Potency, µM (series often up to 41.8 µM), for the others: top-dose activity change, negative = inhibition, most hits filed as inhibitors | actives 3.4% (n = 340,000); also: potency is read from the fitted curve at half-maximal effect
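1,000 cells/well; 4 h culture; + compound; + HCVcc-Cre (~0.5 moi); 44 h; luciferase substrate, RT 15 min; read 15 sec.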
Pf growth 96h: Primary qHTS for delayed death inhibitors of the malarial parasite plastid, 96 hour incubation. actives 6.9% (n = 320,000). P. falciparum luciferase reporter growth, 96 h. AID 504834, 2011. Potency, µM (series often up to 28.7 µM), for inactives: at the top dose activity change, negative = inhibition, actives largely listed as inhibitors; also: potency is read from the fitted curve at half-maximal effect
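Compounds incubated with erythrocytes infected by luciferase-expressing P. falciparum (2% hematocrit, 0.05% parasitemia final) for 96 hours, 37 C in 5% CO2. Growth inhibition scored as decreased luciferase luminescence.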
HCMV inh: qHTS Assay for inhibitors of the human cytomegalovirus (HCMV). HFF cells, HCMV-luciferase reporter, 72 h; stronger effect = lower value. activity change, negative = inhibition, % at 57.5 µM. actives 4.5% (n = 410,000). AID 1259415, 2018; in the data active = activity change below about -60%; inconclusive = no clear call, values can overlap the other calls; inactive = above about -39%
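Screen run at 2 compound doses on HFFs infected with reporter HCMV, MOI 1 PFU/cell. Luciferase activity from cell lysates at 72 h post infection gave inhibition relative to buffer-only and Salinomycin wells.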
MARV entry inh: qHTS for inhibitors of binding or entry into cells for Marburg Virus. actives 1.8% (n = 300,000). Potency, µM (highest dose often 37.8 µM), without a hit: at the top dose activity change, negative = inhibition, most hits filed as inhibitors. Marburg virus pseudotyped entry inhibition, cell reporter; calls by dose curve; tested in HEK293 cells; also: potency is read from the fitted curve at half-maximal effect
Pf growth 48h: Primary qHTS for delayed death inhibitors of the malarial parasite plastid, 48 hour incubation; P. falciparum luciferase growth in erythrocytes, 48 h; Potency, µM (titrated, usually from 28.7 µM), for inactives: at the highest dose activity change, negative = inhibition, most hits filed as inhibitors; actives 5.9% (n = 310,000); also: potency is read from the fitted curve at half-maximal effect
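Erythrocytes infected with P. falciparum carrying an integrated firefly luciferase reporter (2% hematocrit, 0.1% parasitemia final) were exposed to compounds in RPMI 1640 with 0.5% Albumax at 37 C, 5% CO2. Growth inhibition was scored as reduced luminescence.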
LASV entry inh: qHTS for Inhibitors of binding or entry into cells for Lassa Virus. Lassa virus pseudotype entry inhibition, cell reporter. Potency, µM (doses to about 37.9 µM), for the others: at the highest dose activity change, negative = inhibition, actives largely listed as inhibitors. actives 1.2% (n = 300,000); calls by dose curve; tested in HEK293 cells; also: potency is read from the fitted curve at half-maximal effect; nearly all actives have a fitted effect of over 50% in size
* hit, by the source's call; i = inactive; ? = inconclusive; / = no result shown; [ ] = another dose, or the depositor's remark. Unless noted, calls follow the shape of the dose curve; as a rule, active = well fitted inhibition curve with a large enough effect; inconclusive = small, poorly fitted or top-dose-only effect, or another doubt; inactive = no such curve, though single readings can be large or run the other way. % is scaled to controls: 0 for no effect and ±100 for the full control effect.

SMILES | HCV inh | Pf growth 96h | HCMV inh | MARV entry inh | Pf growth 48h | LASV entry inh
COC(=O)C1=C(c2ccccc2)c2ccccc2S(=O)(=O)N1CC(=O)Nc1ccccc1Cl | / | / | -11.0 | ? | / | -22.1%[46.1 µM]
CC(=O)c1ccc(NC(=O)C2CCC(CNS(=O)(=O)c3ccc4c(c3)CCCC(=O)N4)CC2)cc1 (stereo not drawn) | / | / | -8.9 | / | / | -9.5%[46.1 µM]
O=C(NCCN1CCCC1)C1CC(=O)N(C2CCCCC2)C1 (stereo not drawn) | 21.3% | 13.1µM* | ? | -27.5% | 27.5% | 1.7%
O=C(O)Cc1sc(-c2cccnc2)nc1-c1ccc(Br)cc1 | ? | -8.8% | -37.1 | ? | -3.3% | -16.8%[46.1 µM]
O=C(CCc1ccccc1)N1CCc2c([nH]c3ccccc23)C1c1ccc(F)cc1 (stereo not drawn) | / | / | -90.4* | / | / | ?
O=C(CN1C(=O)c2ccc([N+](=O)[O-])cc2C1=O)NC1CCCCCC1 | ? | 7.7% | -21.2 | 14.7% | ? | 0.7%
O=C(C1CC(=O)N(C2CCCC2)C1)N1CCC(Cc2ccccc2)CC1 (stereo not drawn) | ? | 4.0% | -65.2* | -1.3% | 0.6% | 0.7%
COc1ccc(CNC(=O)CCCc2nnc3n(CCC(C)C)c(=O)c4sccc4n23)cc1 | / | / | -39.4 | / | / | -21.4%[46.1 µM]
Cc1nc(SCC(=O)c2c[nH]c3ccccc23)n[nH]1 | -0.4% | 19.9% | -68.7* | 26.5%[46.1 µM] | 87.8% | ?
Cc1ccc(S(=O)(=O)/N=C2\C=C(NS(=O)(=O)c3ccccc3)C(=O)c3ccccc32)c(C)c1 | -1.0% | / | -90.6* | -0.3%[46.1 µM] | / | -15.3%
Cc1ccnc(NC(=O)CCC(=O)N(CC(=O)NCCc2ccccc2)c2ccc(F)cc2)c1 | -8.3% | -12.8% | 32.6 | -24.7%[46.1 µM] | -11.8% | -17.2%
Cc1c(CCCN)c2ccccc2n1Cc1ccccc1 | 11.2µM* | ? | -35.0 | / | ? | /
Cc1nn(C)c2c1c(C(F)(F)F)cc(=O)n2CC(=O)N1CCN(c2ccccc2F)CC1 | / | / | 6.6 | / | / | 27.3%[46.1 µM]
COc1ccc(-c2nc(-n3c(C)c(C(C)=O)c(C(C)=O)c3C)sc2C)cc1OC | -31.6% | ? | 47.7 | -21.0% | / | 3.3%
CCc1nnc(NS(=O)(=O)c2ccc(NC(=O)c3ccc([N+](=O)[O-])s3)cc2)s1 | / | / | -38.4 | / | / | /
Cc1ccc(/C=[N+](\[O-])c2ccccc2C)o1 | 11.1% | 41.1% | -98.0* | / | -9.5% | /
COc1ccccc1CNC(=O)c1ccc(S(=O)(=O)N2CCCC2)cc1 | -10.6% | 9.8% | -0.2 | 0.3% | -11.3% | -5.9%
COc1cc(NC(=O)c2nnn(Cc3ccc(SC)cc3)c2N)cc(OC)c1 | ? | 11.7µM* | 12.2 | / | / | /
CCOc1ccc(CNC(=O)Cn2c(=O)c3cccn3c3ccc(F)cc32)cc1OC | / | / | 38.2 | / | / | 6.8%[46.1 µM]
COC(=O)c1sc2nc(C)cc(C)c2c1N | 9.6% | 6.6% | -17.6 | ? | 43.5% | 20.5%[46.1 µM]
Nc1cc(S(=O)(=O)Nc2ccc(Cl)cc2)ccc1N1CCOCC1 | ? | 1.1% | -72.0* | ? | 13.1% | ?
COC(=O)/C=C1/S/C(=N/NC(=O)c2ccccc2C)NC1=O | 14.2% | ? | -104.8* | 4.7% | / | 18.7%
Cc1ccc(C#CC[N+]2(C)CCCCC2)cc1 | 15.4% | 1.85µM* | 10.0 | 0.3%[46.1 µM] | 6.57µM* | -1.6%
O=C(O)c1ccc(C2NCC(c3ccccc3Cl)c3c2[nH]c2ccccc32)cc1 (stereo not drawn) | -6.0% | 18.0% | -15.9 | ? | -0.2% | 21.0%
COc1ccc(C(C)(NC(C)=O)c2nc(-c3ccc(F)c(Cl)c3)cs2)cc1 (stereo not drawn) | / | / | -6.2 | / | / | /
SMILES | HCV inh | Pf growth 96h | HCMV inh | MARV entry inh | Pf growth 48h | LASV entry inh
CCOc1ccc(S(=O)(=O)NCCC(=O)N2CC(C)OC(C)C2)cc1 (stereo not drawn) | -14.0% | 6.8% | -10.3 | 2.5%[46.1 µM] | -10.6% | -13.2%
CC(C)C[C@@H]1CN(CCCC[C@H]2CNC(=O)C(=O)N2CCC2CCCCC2)C(=O)C(=O)N1CC1CCCCC1 | / | / | 44.9 | / | / | /
CCN(CC)CCNC(=O)c1ccc2c(=O)n3nc(Nc4ccccc4)sc3nc2c1 | / | / | -90.5* | / | / | 14.7%[46.1 µM]
CC(NCc1ccncc1)C12CC3CC(CC(C3)C1)C2 (stereo not drawn) | 7.9% | -21.7% | -11.2 | 1.6%[46.1 µM] | ? | -17.2%
COc1ccc(-n2ncc3c(N4CCN(Cc5ccccc5)CC4)ncnc32)cc1 | ? | ? | -95.1* | ? | -7.8% | ?
COc1ccc(CN2CCC(C(=O)Nc3ccc(Oc4cccnc4)cc3)CC2)cc1 | ? | -9.9% | -74.7* | ? | 11.7µM* | ?
CSc1nc2n(n1)C(C)C1=C(CCCC1=O)N2 (stereo not drawn) | -0.4% | 2.94µM* | -17.7 | -14.6%[46.1 µM] | 3.3% | 15.5%
CC(=O)Nc1ccc(S(=O)(=O)N2CCN(S(=O)(=O)c3ccc(NC(C)=O)cc3)CC2)cc1 | -2.7% | 60.7% | / | 10.1%[46.1 µM] | 5.3% | 1.2%[46.1 µM]
COc1cccc(-c2cnc(NCc3ccccc3Cl)n2C)c1 | / | / | -24.8 | ? | / | -28.4%[46.1 µM]
C[C@@H]1CC[C@H]2C(=O)N(Cc3ccccc3)C[C@@H](O)CN2[C@@H]1c1cccc(Br)c1 | / | / | / | -22.0%[14.2 µM] | / | 7.1%[14.3 µM]
COc1ccc(C(=O)c2sc(NC(C)C)nc2N)cc1OC | ? | ? | ? | -7.6% | -26.4% | 9.5%
CCCSc1nc(N)c2c3c(sc2n1)CN(C)CC3 | -11.7% | ? | / | -0.7% | ? | 23.7%
CCCC1CCC(c2ccc(OCC)cc2)=CC1=O (stereo not drawn) | ? | 10.7% | 53.1 | / | 206.8% | /
COc1ccccc1Cc1c(-c2ccccc2)nc2ccc(Cl)cn12 | / | / | 51.0 | / | / | /
Cc1cccc(CSc2nc3c(sc4ccccc43)c(=O)n2CCC(=O)NC(C)C)c1 | / | / | -60.8* | 13.1%[46.1 µM] | / | 21.9%[46.1 µM]
O=S1(=O)CCSC[C@@H](CN2CCCC2)N1 | / | / | -5.3 | / | / | ?
Cc1cc(C)c2c(N)c(C(=O)Nc3ncc(C)s3)sc2n1 | ? | 21.1% | -85.8* | 0.501µM* | -91.1% | 0.199µM*
CCCCOC(=O)c1ccc(NC(=O)c2cc3c(=O)n4cccc(C)c4nc3s2)cc1 | / | / | 28.5 | 0.7%[46.1 µM] | / | ?
